Measured values published in PubChem BioAssay AID504333 (National Center for Advancing Translational Sciences (NCATS), 2011).
Hit rate of the full screen: of about 360,000 compounds, about 16,000 (4.4%) were called active. About 9% were inconclusive and are not listed. The call rests on the fitted dose curve; in most records, active means well fitted inhibition curve with a large enough effect; inconclusive means small, poorly fitted or top-dose-only effect; inactive means no such curve, though single readings can be large or run the other way. The full list was thinned out, with actives kept by preference.

These molecules were tested against Bromodomain adjacent to zinc finger domain protein 2B (Homo sapiens) (UniProt Q9UIF8) (assay: qHTS Assay for Inhibitors of BAZ2B). Conditions: AlphaScreen BAZ2B-H3K14Ac peptide displacement; series mostly up to 114 µM.
Bromodomain adjacent to zinc finger domain protein 2B (Homo sapiens), sequence (Q9UIF8 whole entry, looked up, the tested form may be a part): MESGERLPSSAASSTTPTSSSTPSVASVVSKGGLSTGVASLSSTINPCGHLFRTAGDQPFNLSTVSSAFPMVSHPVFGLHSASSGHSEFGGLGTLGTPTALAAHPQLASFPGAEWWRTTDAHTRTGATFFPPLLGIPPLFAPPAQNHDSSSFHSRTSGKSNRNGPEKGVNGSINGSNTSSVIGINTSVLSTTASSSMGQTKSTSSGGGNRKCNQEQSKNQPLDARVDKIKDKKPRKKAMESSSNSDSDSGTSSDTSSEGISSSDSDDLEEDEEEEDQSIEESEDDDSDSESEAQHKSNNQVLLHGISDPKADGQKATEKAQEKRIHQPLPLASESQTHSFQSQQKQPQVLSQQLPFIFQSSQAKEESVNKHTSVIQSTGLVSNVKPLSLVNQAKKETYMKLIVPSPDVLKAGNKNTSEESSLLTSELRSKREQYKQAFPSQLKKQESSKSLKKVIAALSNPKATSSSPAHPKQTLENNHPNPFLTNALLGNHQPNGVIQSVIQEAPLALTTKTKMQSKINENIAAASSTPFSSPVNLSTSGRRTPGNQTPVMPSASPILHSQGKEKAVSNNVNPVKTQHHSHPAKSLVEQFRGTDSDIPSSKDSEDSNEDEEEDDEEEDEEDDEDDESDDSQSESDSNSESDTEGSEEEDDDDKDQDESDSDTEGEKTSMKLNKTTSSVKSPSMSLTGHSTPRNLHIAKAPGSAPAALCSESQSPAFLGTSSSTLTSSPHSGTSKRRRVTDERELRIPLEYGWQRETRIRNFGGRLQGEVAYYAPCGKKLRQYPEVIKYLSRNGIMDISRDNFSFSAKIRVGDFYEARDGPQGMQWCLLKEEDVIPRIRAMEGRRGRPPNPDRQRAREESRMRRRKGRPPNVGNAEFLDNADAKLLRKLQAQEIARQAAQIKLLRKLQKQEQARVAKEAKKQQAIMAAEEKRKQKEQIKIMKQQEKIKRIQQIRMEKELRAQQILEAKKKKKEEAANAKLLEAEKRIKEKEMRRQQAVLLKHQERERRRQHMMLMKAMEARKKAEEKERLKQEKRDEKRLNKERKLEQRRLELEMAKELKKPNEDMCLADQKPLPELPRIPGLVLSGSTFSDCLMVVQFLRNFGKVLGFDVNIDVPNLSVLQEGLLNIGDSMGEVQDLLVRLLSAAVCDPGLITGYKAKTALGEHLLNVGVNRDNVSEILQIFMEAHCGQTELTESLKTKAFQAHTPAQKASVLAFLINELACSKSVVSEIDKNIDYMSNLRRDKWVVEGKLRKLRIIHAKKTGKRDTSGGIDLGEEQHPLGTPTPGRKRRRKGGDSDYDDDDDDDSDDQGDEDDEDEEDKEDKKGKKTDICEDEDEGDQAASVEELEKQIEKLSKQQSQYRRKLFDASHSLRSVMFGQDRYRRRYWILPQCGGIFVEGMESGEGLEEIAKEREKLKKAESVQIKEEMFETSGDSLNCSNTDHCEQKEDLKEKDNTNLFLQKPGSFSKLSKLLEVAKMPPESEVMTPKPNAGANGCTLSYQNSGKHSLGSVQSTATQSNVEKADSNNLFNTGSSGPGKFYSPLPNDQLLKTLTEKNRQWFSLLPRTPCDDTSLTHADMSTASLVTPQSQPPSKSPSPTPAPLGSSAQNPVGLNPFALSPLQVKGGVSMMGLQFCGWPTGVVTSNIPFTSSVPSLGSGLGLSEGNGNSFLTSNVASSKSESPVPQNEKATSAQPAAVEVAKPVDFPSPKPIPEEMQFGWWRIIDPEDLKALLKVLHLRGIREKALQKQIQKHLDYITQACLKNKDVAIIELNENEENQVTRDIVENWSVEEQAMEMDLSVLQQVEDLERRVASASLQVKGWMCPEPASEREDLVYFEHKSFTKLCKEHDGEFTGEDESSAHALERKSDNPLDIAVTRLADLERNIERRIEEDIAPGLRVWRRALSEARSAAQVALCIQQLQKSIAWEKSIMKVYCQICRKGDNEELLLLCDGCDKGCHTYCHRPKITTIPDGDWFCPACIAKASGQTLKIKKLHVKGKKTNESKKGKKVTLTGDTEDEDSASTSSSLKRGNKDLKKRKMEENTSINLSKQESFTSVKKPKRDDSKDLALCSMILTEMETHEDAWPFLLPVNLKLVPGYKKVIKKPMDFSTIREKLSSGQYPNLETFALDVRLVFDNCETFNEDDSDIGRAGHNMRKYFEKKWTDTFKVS
How it was run: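 Protein-peptide AlphaScreen: BAZ2B 50 nM, b-H3K14Ac 50 nM, 1x PBS pH 7.4 + 0.01% Tween-20. Preincubation 30 min RT; cpd 30 min RT (top 110 uM); beads 20 min RT, light-protected.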
Further: nearly all actives have a fitted effect of over 60% in size.
Potency means the concentration at half of the fitted maximal effect.

Potency, active:
Cc1nn(-c2ccc(N3CCCCC3)nn2)c(C)c1CCC(=O)NCc1ccc(F)cc1 79.4 µM, C#CCOCCOCCOCCNc1nc(N2CCN(C(=O)[C@H](CCC(=O)O)n3cc(C(N)CO)nn3)CC2)nc(N2CCN(C(=O)[C@H](CCCCN)n3cc(C(N)CC(C)C)nn3)CC2)n1 (stereo partly specified) 44.7 µM, Cc1ccc(Nc2nc(-c3sc(NC(=O)c4ccccc4)nc3C)cs2)cc1 50.1 µM, c1ccc(-c2ccccc2OCCN2CCCCC2)cc1 50.1 µM, COc1ccc(N2CCN(Cc3ccc(Br)s3)CC2)cc1 17.8 µM, CCOc1cccc(-c2nn3c(-c4ccccn4)nnc3s2)c1 50.1 µM, Cc1ccc(C(=O)NC(=S)Nc2ccc(N3CCOCC3)cc2)cc1 14.1 µM, COc1ccc(/C=C2/SC(=O)N(CCCCCC(=O)Nc3ccccc3C(=O)O)C2=S)cc1 56.2 µM, CC(=O)Nc1ccc(S(=O)(=O)Oc2ccc(/C=N/N=C3/NC(=O)C(CC(=O)O)S3)cc2)cc1 (stereo unspecified) 50.1 µM, C=CCO/N=C/C1=C(O)C(C(=O)OC)C(C)(C)CC1=O (stereo unspecified) 39.8 µM, Cc1ccccc1S(=O)(=O)N1[C@@H](c2cccc(Cl)c2)C(C(=O)O)=CC[C@H]1c1ccc(Cl)cc1 79.4 µM, CCOc1ccc(Nc2nc(Cl)nc(N3CCN(c4ccc(OC)cc4)CC3)n2)cc1 8.91 µM, O=C(CSc1nccn1-c1ccc(F)cc1)Nc1cccc2ccccc12 7.94 µM, COC(=O)COc1ccc2c(c1C)O/C(=C\c1ccco1)C2=O 50.1 µM, C[n+]1ccc(/C=C/c2c[nH]c3ccccc23)cc1 44.7 µM, Clc1cccc(Cl)c1OCCOCCNCc1ccccc1 56.2 µM, CC(C)c1ccc(OCC(=O)N(Cc2ccc(N(C)C)cc2)C2CCS(=O)(=O)C2)cc1 (stereo unspecified) 28.2 µM, CCN(CC)CCOCCOc1ccc(Cl)c2ccccc12 79.4 µM

Potency, inactive:
CCOC(=O)c1ccc(NC(=O)C2CCN(S(=O)(=O)c3ccc4c(c3)CCCC(=O)N4)CC2)cc1, Cc1ccc(-c2cnc(C3CC3)o2)cc1S(=O)(=O)Nc1cccc(C)c1C, Nc1ccc(S(=O)(=O)NC(=O)c2ccccc2)cc1, Cn1c(SCc2ccc(F)cc2)nnc1-c1ccncc1, CCc1ccc(NC(=O)CCS(=O)(=O)c2cc3c(cc2Cl)NC(=O)CO3)cc1, CN(C)CCOC1c2ccccc2-c2ccccc21, CCOC(=O)C1CCCN(S(=O)(=O)c2cc(-c3cc(C)no3)ccc2OC)C1 (stereo unspecified), COc1ccc(NC(=O)CSc2nccn2C2CCCC2)cc1OC, O=C(c1cc(C(=O)N2CCN(c3ccc(F)cc3)CC2)cc([N+](=O)[O-])c1)N1CCN(c2ccc(F)cc2)CC1, O=C(Cc1cccs1)Nc1nnc(SCc2ccc(F)cc2)s1, COc1ccc(S(=O)(=O)n2nc(C)c(S(=O)(=O)N3CCCCCC3)c2C)cc1, O=C(NCc1ccc(F)cc1)c1ccc(Cn2c(SCc3ccc(F)cc3)nc3cccnc32)cc1, CCCCNc1ccc(-c2nc(-c3ccncc3)no2)cc1[N+](=O)[O-], Cc1ccccc1C(=O)NC(=S)Nc1ccc(N2CCN(C(=O)c3ccccc3)CC2)cc1, Cc1ccc(C)c(N2CCN(S(=O)(=O)c3ccc4c(c3)C(C(C)C)C(=O)N4)CC2)c1 (stereo unspecified), CCC(CC)c1nn2cc(-c3ccccc3)nc2s1, COc1cccc(NC(=O)CN2C(=O)c3ccccc3Sc3ncccc32)c1, COc1ccc(OCCCC(=O)Oc2ccc(OC)cc2)cc1, CCOc1ccccc1CNS(=O)(=O)c1cc(-c2cc(C)no2)ccc1C, Cc1c(C)c(C)c2[nH]c(=S)[nH]c2c1C, COc1cccc(C(=O)NCc2ccc3c(c2)CCN3C(=O)c2ccncc2)c1, Cc1csc2nc(COC(=O)c3ccc(NC(=O)COc4ccccc4F)cc3)cc(=O)n12, CC(C)(C)NC(=O)CSc1nc(-c2ccc(F)cc2)cc(C(F)(F)F)n1, Cc1cccc(C(=O)OCC(=O)Nc2ccc(F)cc2)c1, CCc1ccccc1NC(=O)c1sc2nc3c(cc2c1N)CN(Cc1ccccc1)CC3, COc1cc(/C=N/NC(=O)c2ccc(N3CCCC3=O)cc2)ccc1O, O=C(CC1N=C2c3ccccc3N=C(SCc3cccc(Cl)c3)N2C1=O)NCc1ccc2c(c1)OCO2 (stereo unspecified), CCc1cccc(NC(=O)c2cnc(N3CCOCC3)c3ccccc23)c1, O=C(CSc1oc(-c2ccccc2)nc1S(=O)(=O)c1ccc(Br)cc1)NC1CCCCC1, Cc1sc2nc(CSCC(=O)NC3CCCCC3)[nH]c(=O)c2c1C, CCOc1ccccc1NC(=O)Cn1c(=O)n(Cc2ccco2)c(=O)c2sc3ccccc3c21, COc1ccc(OC)c(-c2csc(NC(=O)COC(=O)C3CC3)n2)c1, Cc1c(Cl)cccc1NC(=O)C(=O)NCCc1csc2nc(-c3ccccc3F)nn12, S=C(NCCc1ccccc1)NCC1CCCO1 (stereo unspecified), O=C(COC(=O)c1ccco1)NCc1ccc(Cl)cc1, O=C(CSc1nnc(COc2ccc(Cl)cc2)n1Cc1ccco1)N1CCNC1=O, COc1ccc(N2CCN(c3ccc([N+](=O)[O-])nc3)CC2)cc1, Cc1cc(C)cc(NC(=O)CSc2oc(-c3ccccc3)nc2S(=O)(=O)c2ccc(Cl)cc2)c1, Cc1ccc(-n2c3nc(=O)[nH]c(=O)c-3cc3c(Cl)cccc32)cc1, COCC(C)NS(=O)(=O)c1ccc(N2CCCCS2(=O)=O)cc1 (stereo unspecified), COc1ccc(-c2cc(C(=O)N(C)Cc3ccccc3)c3ccccc3n2)cc1, O=S(=O)(NCc1ccco1)c1cnc(Cl)c(Cl)c1, COc1cc(C2c3c(oc4ccccc4c3=O)C(=O)N2c2nc(C)c(C)s2)ccc1O (stereo unspecified), COC(=O)c1cnc(N2CCN(c3ccccc3OC)CC2)c2ccccc12, O=C(CCS(=O)(=O)c1ccccc1)NC1CCCC1, Cc1ccc(Nc2nc(Cl)c(C=O)s2)cc1, COc1ccc(N2CCN(c3cc(C)nc4nncn34)CC2)cc1, Cc1ccc(C(=O)Nc2cc3c(cc2N2CCCC2)n(C)c(=O)c(=O)n3C)cc1, COc1cc(NC(=O)c2noc3c2CSc2ccccc2-3)cc(OC)c1OC, CCOC(=O)c1cc2c(=O)n3ccccc3nc2n(CCCOC)c1=NC(=O)C(C)(C)Oc1ccc(Cl)cc1, O=C(N/N=C/c1c[nH]c2ccccc12)c1ccccc1O, COc1cc(/C=N/O)cc(Br)c1OCc1cccc(Cl)c1, CCOc1ccc(C(=O)N2CCN(CCc3ccccn3)CC2)cc1, CC(=O)c1sc(N/N=C\c2ccc(C)cc2)nc1C, O=c1ccnc(Nc2ccc(Cl)cc2)[nH]1, CCCOc1ccc(NC(=O)CC2C(=O)N(c3ccccc3)C(=O)N2Cc2ccco2)cc1 (stereo unspecified), COc1ccc(CCNC(=O)C(=O)NCC2OCCN2S(=O)(=O)c2ccc(F)cc2)cc1OC (stereo unspecified), Cc1cccc(C)c1OCC(=O)NC(Cc1c[nH]c2ccccc12)C(=O)O (stereo unspecified), CC(=O)c1ccc(NC(c2ccc(F)cc2)c2nnc(-c3ccccc3)o2)cc1 (stereo unspecified), COc1ccc(NC(=O)CSc2nc(N)c(-c3ccccc3)c(=O)[nH]2)cc1, Clc1ccc(Nc2nc(-c3cccs3)cs2)nc1, CSc1cccc(NC(=O)CN2C(=O)CCc3cc(S(=O)(=O)N4CCCCC4)ccc32)c1, CCN(CC)S(=O)(=O)c1ccc2c(c1)N(CC(=O)NCc1ccccc1)C(=O)CS2
